The list is not random: actives were taken first. Their share in the collection is about 2.3%.
Nrf2 inh = blocks Nrf2 signaling; actives 2.1% (n = 360,000); A549 ARE-Fluc reporter, luciferase luminescence, 18-24 h; Potency, µM (doses to about 46 µM), for the others: at the highest dose activity change, negative = inhibition, usual class: inhibitors; further: potency means the concentration at half of the fitted maximal effect; on the % scale 0 is the no-effect control and ±100 the full control effect; nearly all actives have a fitted effect of over 60% in size
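Reporter: ARE-Fluc in A549. Exposure: 18-24 h, 37 °C, 5% CO2, 5% FBS OPTI-MEM. Readouts: fluorescent cytotoxicity (CellTiter-Fluor), then luminescent Nrf2 signal after BugLite.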
IDH1 R132H inh = human IDH1 R132H inhibition; Potency, µM (series often up to 76.6 µM), for inactives: top-dose activity change, negative = inhibition, most hits filed as inhibitors; IDH1-R132H enzyme, NADPH consumption, diaphorase/resazurin fluorescence; actives 0.093% (n = 390,000); further: potency means the concentration at half of the fitted maximal effect; on the % scale 0 is the no-effect control and ±100 the full control effect; nearly all actives have a fitted effect of over 65% in size
Target sequence (O75874 whole entry R132H, stated change not applied): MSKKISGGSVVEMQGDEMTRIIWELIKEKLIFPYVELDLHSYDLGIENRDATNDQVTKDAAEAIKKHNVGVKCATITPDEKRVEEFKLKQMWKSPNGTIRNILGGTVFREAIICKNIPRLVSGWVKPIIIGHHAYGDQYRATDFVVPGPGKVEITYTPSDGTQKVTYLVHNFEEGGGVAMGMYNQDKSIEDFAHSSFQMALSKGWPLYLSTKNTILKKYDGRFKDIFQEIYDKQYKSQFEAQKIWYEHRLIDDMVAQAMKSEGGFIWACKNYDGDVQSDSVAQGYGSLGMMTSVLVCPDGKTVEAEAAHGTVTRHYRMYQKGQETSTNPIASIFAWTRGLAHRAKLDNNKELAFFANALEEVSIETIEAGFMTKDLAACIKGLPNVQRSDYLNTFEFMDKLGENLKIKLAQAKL
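IDH1-R132H (0.5 ug/mL) preincubated 30 min with compound, then NADPH (0.016 mM) and alpha-KG (2 mM) added; 80 min at RT, pH 7.5. Remaining NADPH coupled via diaphorase/resazurin to fluorescence (540/590 nm); concentration-response curves normalized to no-enzyme control.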
Nrf2 activator = activates Nrf2 signaling; AREc32 ARE-luciferase reporter (MCF7-derived line), luminescence, 24 h; Potency, µM (highest dose often 46.1 µM), inactives show top-dose activation, hits mostly activators; actives 0.31% (n = 410,000); AID 624171; further: potency means the concentration at half of the fitted maximal effect; % of control where 0% means no effect; nearly all actives have a fitted effect of over 65% in size
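Cells of the AREc32 ARE-luciferase line are plated in OPTI-MEM containing 5% FBS and left overnight at 37 deg C. Compounds are pinned in, incubation continues 24 hr, and firefly luciferase signal is then measured.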
A549 tox = kills or reduces viability of A549 cells in Nrf2 counter-screen; A549 ARE-Fluc cells, CellTiter-Fluor viability, 18-24 h; Potency, µM (series often up to 46 µM), inactives show at the highest dose activity change, negative = cytotoxicity, most hits filed as inhibitors; actives 0.16% (n = 390,000); AID 504648; further: potency means the concentration at half of the fitted maximal effect; on the % scale 0 is the no-effect control and ±100 the full control effect
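Cytotoxicity counterscreen: CellTiter-Fluor fluorescence was measured in A549 ARE_Fluc cells after 18-24 h of compound exposure in a concentration series. The subsequent BugLite luminescent read reports ARE-luciferase activity.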
Giardia killer = Giardia lamblia killing | activity change, % at 7.66 µM, hits read low | AID 540267 | actives 0.15% (n = 340,000) | Giardia lamblia trophozoite viability; in the data active means activity change below about -80%; inconclusive means between about -30% and that limit;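 further: parasites exposed to compound for two days anaerobically before the ATP read; on the % scale 0 is the no-effect control and ±100 the full control effect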
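Media and compound were dispensed first, then trophozoites at 100 cells/well; plates sat 48 hrs at 37 deg C without oxygen before ATP luminescence reagent was added and read after 15-30 min at room temperature.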
Apoferritin bind = candidate novel general anesthetic via apoferritin binding. P02791. apoferritin/1-aminoanthracene competitive binding, fluorescence. Potency, µM (top dose mostly 77.5 µM), for inactives: at the highest dose activity change, negative = displacement, usual class: inhibitors. actives 0.074% (n = 350,000); further: potency means the concentration at half of the fitted maximal effect; on the % scale 0 is the no-effect control and ±100 the full control effect; nearly all actives have a fitted effect of over 20% in size
Target sequence (P02791 2-175 limits assumed): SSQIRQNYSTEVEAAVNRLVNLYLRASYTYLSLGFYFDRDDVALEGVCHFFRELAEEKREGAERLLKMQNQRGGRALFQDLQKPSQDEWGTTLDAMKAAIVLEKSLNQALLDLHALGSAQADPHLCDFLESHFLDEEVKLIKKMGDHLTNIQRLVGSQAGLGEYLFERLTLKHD
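Horse-spleen apoferritin (10 uM) was mixed with 50% saturated 1-aminoanthracene in PBS, exposed to compounds for 10 min at room temperature, and read for fluorescence (ex 380 nm, em 535 nm). Competitive displacement was fitted with a four-parameter Hill equation.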
Active calls of the source: *; ? = inconclusive; . = no result shown; ! = not confirmed by another sample; [ ] = dose if it differs, or a comment. Unless noted, the call rests on the fitted dose curve; in most records, active means well fitted curve in the direction sought with a large enough effect; inconclusive means small, poorly fitted or top-dose-only effect, or another doubt; inactive means no such curve, though single readings can be large; an effect the other way counts as inactive or inconclusive.

SMILES	Nrf2 inh	IDH1 R132H inh	Nrf2 activator	A549 tox	Giardia killer	Apoferritin bind
Cc1cccc(-n2c(/C=C/c3ccc([N+](=O)[O-])o3)nc3ccccc3c2=O)c1	4%	5%	?	?	-88*	-12%
COC(=O)C1=C(c2ccc(F)cc2OCc2ccccc2)C[C@@H]2CC[C@H]1N2C(=O)NCc1ccc2c(c1)OCO2	18µM*	-2%	0%	-17%	-25	.
C[C@H]1O[C@@H](O[C@H]2[C@@H](O)C[C@H](O[C@H]3[C@@H](O)C[C@H](O[C@H]4CC[C@@]5(C)[C@H](CC[C@@H]6[C@@H]5CC[C@]5(C)[C@@H](C7=CC(=O)OC7)CC[C@]65O)C4)O[C@@H]3C)O[C@@H]2C)C[C@H](O)[C@@H]1O	0.016µM*	-2%	-3%	?	42	-6%
CCN(CC(=O)Nc1ccccc1C(F)(F)F)C(=O)CCSc1ccc(F)cc1	?	3%	2%	-17%	6	.
CCCCOc1ccc(CNC(=O)c2cc3n(n2)CCCN(Cc2ccc(C)cc2)C3=O)cc1	.	8%	1%	-20%	.	51%
CN(C)[C@@H]1C(=O)C(C(N)=O)=C(O)[C@@]2(O)C(=O)C3=C(O)c4c(O)ccc(Cl)c4[C@@](C)(O)C3C[C@@H]12 (some centres not stated)	23µM*	-8%	-1%	?	-18	-6%
CCOP(=S)(OCC)O/N=C(\C#N)c1ccccc1Cl	.	.	.	.	.	-9%
CON(C)C(=O)Nc1ccc(Br)c(Cl)c1	.	.	.	.	.	-17%
COC(=O)C1=C(c2ccc(-c3ccccc3)c(F)c2)C[C@@H]2CC[C@H]1N2C(=O)NCCO	-25%	9%	-1%	0%	20	.
CN(C)C(=O)Oc1cccc([N+](C)(C)C)c1	6.5µM*!	-5%	1%	-1%	1	0%
CC[C@@]1(O)C(=O)OCc2c1cc1n(c2=O)-c2cc3ccccc3nc2C1	.	.	.	.	.	277%
CCOc1ccc(S(=O)(=O)N(CC(=O)NCc2ccccc2OC)c2ccccc2)cc1	16µM*	5%	0%	-28%	.	66%
Cc1c(O)c(O)cc2c1CC=C1[C@]3(C)CC[C@]4(C)CC[C@@](C)(C(=O)O)CC4[C@]3(C)CC[C@]12C (some centres not stated)	.	.	.	.	.	-18%
COc1ccc(-n2c(-c3ccco3)nc3c(cnn3-c3ccc(Cl)cc3)c2=O)cc1	26µM*	-11%	0%	-3%	.	-4%
O=C1Nc2ccccc2/C1=C/c1cnc[nH]1	7.3µM*	-4%	4%	6%	-1	-22%
CCOc1ccc(C(=O)N2CCC(c3noc(-c4ccc(S(=O)(=O)N5CCCC5)cc4)n3)CC2)cc1	15µM*	15%	-1%	-17%	.	-13%
CCOc1ccc(CCNC(=O)c2ccc(-n3c(C)cc4c3CCCC4)cc2)cc1OCC	0%	0%	?	-2%	.	-11%
CCC(Sc1ccccc1)C(=O)OC1CC2CCC(C1)N2C (configuration not stated)	.	.	.	.	.	-5%
CC1OC(OC2C(O)CC(OC3C(O)CC(OC4CCC5(C)C(CCC6C5CCC5(C)C(C7=CC(=O)OC7)C(O)CC65O)C4)OC3C)OC2C)CC(O)C1O (configuration not stated)	0.092µM*	2%	0%	?	2	.
CCc1ccc(Nc2nc3c(S(=O)(=O)c4ccc(C)cc4)nnn3c3ccsc23)cc1	?	-6%	1%	-12%	.	-4%
Fc1ccc(C(OCCN2CCN(C/C=C/c3ccccc3)CC2)c2ccc(F)cc2)cc1	.	.	.	.	.	48%
CCC(=O)c1ccc(OCC(=O)N2CCN(CC(=O)Nc3ccccc3C(F)(F)F)CC2)cc1	16µM*	-5%	4%	-21%	1	.
CC(=O)C1C(N2CC2)CC2C3CCC4=CC(=O)CCC4(C)C3CCC21C (configuration not stated)	-16%	1%	1%	16µM*	-2	.
CC[C@H](C)[C@H](NC(=O)CN)C(=O)N[C@@H](CC(C)C)C(=O)NCC(=O)N[C@@H](Cc1ccccc1)C(=O)N[C@H](C(=O)N[C@@H](Cc1ccccc1)C(=O)N[C@H](C(=O)N[C@@H](CC(C)C)C(=O)O)[C@@H](C)O)C(C)C	.	.	.	.	.	-9%
COC(=O)C1=C(c2ccc(F)cc2OCc2ccccc2)C[C@@H]2CC[C@H]1N2C(=O)NCc1cccc(F)c1	?	-5%	0%	-18%	?	.
SMILES	Nrf2 inh	IDH1 R132H inh	Nrf2 activator	A549 tox	Giardia killer	Apoferritin bind
O=C(c1ccc(Cl)cc1)c1cn(Cc2ccccc2)c2cc3c(cc2c1=O)OCCO3	?	-17%	0%	-27%	.	-3%
Cc1ccsc1C(=O)C1CCCN(Cc2cnc(N3CCOCC3)s2)C1 (configuration not stated)	18µM*	-2%	2%	?	2	-10%
c1ccc(-c2nn(-c3ccccc3)[n+](-c3ccccc3)n2)cc1	21µM*	2%	0%	-7%	4	.
CCOC(=O)C(SP(=S)(OC)OC)c1ccccc1 (configuration not stated)	.	.	.	.	.	0%
Cc1ccc(NC(=O)C2CCCN(c3ncnc4onc(C)c34)C2)c(Cl)c1 (configuration not stated)	26µM*	6%	1%	-11%	.	-11%
O=[N+]([O-])c1ccc(N2CCNCC2)cc1NC1CC1	.	.	.	.	.	-16%
CCCC1=Nc2cc(C(=O)NCCc3ccc(OC)cc3OC)ccc2Sc2ccccc21	18µM*	-10%	0%	7%	.	2%
O=[N+]([O-])c1ccc(N2CCCC2)cc1N/N=C1\CN2CCC1CC2	-23%	6%	2%	9.2µM*	-9	6%
CCC1(O)C(=O)OCc2c1cc1n(c2=O)Cc2cc3c(N)cccc3nc2-1 (configuration not stated)	0.82µM*	7%	-2%	?	12	.
CC(C)C1C(=O)N2CCC[C@H]2[C@]2(O)O[C@](NC(=O)[C@@H]3C=C4c5cccc6[nH]cc(c56)C[C@H]4N(C)C3)(C(C)C)C(=O)N12 (some centres not stated)	.	.	.	.	.	-2%
C[C@H]1CCC/C=C/[C@@H]2C[C@H](O)C[C@H]2[C@@H](O)/C=C/C(=O)O1	0.26µM*	2%	3%	?	-2	.
